# Experimental data: PubChem BioAssay AID1159580 (chemical genetic matrix, 2015)
# The campaign covered roughly 5,500 compounds. About 2,000 (36%) were called active. Not shown: some 18% with an inconclusive outcome. This is one part of the list. A number with no mark means an inactive call. No stated cut-off is given here; in the data, active means normalized growth mostly below about 0.91 (no sharp cut-off); inconclusive means no clear call, values can overlap the other calls; inactive means mostly above about 0.92.
# Assay: chemical genetic growth profiling, strain panel (AID 1159580);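 further: tested at 20 µM; growth read once vehicle control cultures reached saturation at 30 °C; 1 = growth at the plate median or of vehicle wells; lower values mean less growth of the strain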
# Details: growth OD
# [1] = S. cerevisiae deletion strains, locus YDL101C, strain DUN1, active compounds read low
# [2] = S. cerevisiae deletion strains, locus YHR030C, strain SLT2, active compounds read low
smiles,measurement,setting,value
Cc1ccc(OCc2nnc(SCC(=O)c3ccc(F)cc3)n2-c2ccccc2)c2c1CCC2,normalized growth,"S. cerevisiae deletion strains, locus YAL013W, strain DEP1, active compounds read low",0.982
same,normalized growth,"S. cerevisiae deletion strains, locus YBR229C, strain ROT2, active compounds read low",0.987
same,normalized growth,[1],0.961
same,normalized growth,"S. cerevisiae deletion strains, locus YDL134C, strain PPH21, active compounds read low",0.982
same,normalized growth,"S. cerevisiae deletion strains, locus YDR150W, strain NUM1, active compounds read low",0.972
same,normalized growth,"S. cerevisiae deletion strains, locus YEL061C, strain CIN8, active compounds read low",0.982
same,normalized growth,"S. cerevisiae deletion strains, locus YGR078C, strain PAC10, active compounds read low",0.966
same,normalized growth,"S. cerevisiae deletion strains, locus YGR229C, strain SMI1, active compounds read low",0.984
same,normalized growth,[2],0.964
same,normalized growth,"S. cerevisiae deletion strains, locus YHR087W, strain rtc3, active compounds read low",0.957
same,normalized growth,"S. cerevisiae deletion strains, locus YJL187C, strain SWE1, active compounds read low",0.983
same,normalized growth,"S. cerevisiae deletion strains, locus YJR043C, strain POL32, active compounds read low",0.969
same,normalized growth,"S. cerevisiae deletion strains, locus YJR075W, strain HOC1, active compounds read low",0.986
same,normalized growth,"S. cerevisiae deletion strains, locus YLR039C, strain RIC1, active compounds read low",0.968
same,normalized growth,"S. cerevisiae deletion strains, locus YLR058C, strain SHM2 (second series), active compounds read low",0.978
same,normalized growth,"S. cerevisiae deletion strains, locus YLR085C, strain ARP6, active compounds read low",0.957
same,normalized growth,"S. cerevisiae deletion strains, locus YLR262C, strain YPT6, active compounds read low",0.961
same,normalized growth,"S. cerevisiae deletion strains, locus YML094W, strain GIM5, active compounds read low",0.947
same,normalized growth,"S. cerevisiae deletion strains, locus YMR219W, strain ESC1, active compounds read low",0.99
same,normalized growth,"S. cerevisiae deletion strains, locus YMR263W, strain SAP30, active compounds read low",0.982
same,normalized growth,"S. cerevisiae deletion strains, locus YMR307W, strain GAS1, active compounds read low",1.01
same,normalized growth,"S. cerevisiae deletion strains, locus YNL128W, strain TEP1, active compounds read low",0.992
same,normalized growth,"S. cerevisiae deletion strains, locus YNL153C, strain GIM3, active compounds read low",0.989
same,normalized growth,"S. cerevisiae deletion strains, locus YNL298W, strain CLA4 (second series), active compounds read low",0.972
same,normalized growth,"S. cerevisiae deletion strains, locus YNL322C, strain KRE1, active compounds read low",0.993
same,normalized growth,"S. cerevisiae deletion strains, locus YNR030W, strain Alg12, active compounds read low",0.98
same,normalized growth,"S. cerevisiae deletion strains, locus YOL006C, strain TOP1, active compounds read low",0.963
same,normalized growth,"S. cerevisiae deletion strains, locus YPL055C, strain LGE1, active compounds read low",0.956
same,normalized growth,"S. cerevisiae deletion strains, locus YPL241C, strain CIN2, active compounds read low",1.04
same,normalized growth,"S. cerevisiae deletion strains, locus YPR135W, strain CTF4, active compounds read low",0.867
same,normalized growth,"S. cerevisiae strains, strain wild type, active compounds read low",0.971
Cc1ccc(OCc2n[nH]c(=S)n2Cc2ccccc2)c2c1CCC2,normalized growth,"S. cerevisiae deletion strains, locus YAR019C, strain CDC15, active compounds read low",0.987
same,normalized growth,"S. cerevisiae deletion strains, locus YBL105C, strain PKC1, active compounds read low",0.988
same,normalized growth,"S. cerevisiae deletion strains, locus YBR135W, strain CKS1, active compounds read low",0.982
same,normalized growth,"S. cerevisiae deletion strains, locus YBR136W, strain MEC1, active compounds read low",0.98
same,normalized growth,"S. cerevisiae deletion strains, locus YBR160W, strain CDC28, active compounds read low",0.985
same,normalized growth,"S. cerevisiae deletion strains, locus YDL017W, strain CDC7, active compounds read low",0.987
same,normalized growth,"S. cerevisiae deletion strains, locus YDL028C, strain MPS1, active compounds read low",0.975
same,normalized growth,[1],0.994
same,normalized growth,"S. cerevisiae deletion strains, locus YDL108W, strain KIN28, active compounds read low",0.973
same,normalized growth,"S. cerevisiae deletion strains, locus YDL132W, strain cdc53, active compounds read low",0.99
same,normalized growth,"S. cerevisiae deletion strains, locus YDL214C, strain PRR2, active compounds read low",0.823
same,normalized growth,"S. cerevisiae deletion strains, locus YDR052C, strain DBF4, active compounds read low",0.995
same,normalized growth,"S. cerevisiae deletion strains, locus YDR054C, strain cdc34, active compounds read low",0.988
same,normalized growth,"S. cerevisiae deletion strains, locus YDR226W, strain ADK1, active compounds read low",0.988
same,normalized growth,"S. cerevisiae deletion strains, locus YDR477W, strain SNF1, active compounds read low",0.817
same,normalized growth,"S. cerevisiae deletion strains, locus YER123W, strain YCK3, active compounds read low",0.609 (active)
same,normalized growth,"S. cerevisiae deletion strains, locus YER133W, strain GLC7, active compounds read low",0.841
same,normalized growth,"S. cerevisiae deletion strains, locus YFL009W, strain cdc4, active compounds read low",0.984
same,normalized growth,"S. cerevisiae deletion strains, locus YFL029C, strain CAK1, active compounds read low",0.992
same,normalized growth,"S. cerevisiae deletion strains, locus YFR003C, strain YPI1, active compounds read low",0.985
same,normalized growth,"S. cerevisiae deletion strains, locus YFR019W, strain FAB1, active compounds read low",0.68 (active)
same,normalized growth,"S. cerevisiae deletion strains, locus YFR028C, strain CDC14, active compounds read low",0.984
same,normalized growth,"S. cerevisiae deletion strains, locus YGR040W, strain KSS1, active compounds read low",0.801
same,normalized growth,"S. cerevisiae deletion strains, locus YGR052W, strain FMP48, active compounds read low",0.647
same,normalized growth,"S. cerevisiae deletion strains, locus YGR092W, strain DBF2, active compounds read low",0.495
same,normalized growth,[2],0.283 (active)
same,normalized growth,"S. cerevisiae deletion strains, locus YHR079C, strain IRE1, active compounds read low",0.619
same,normalized growth,"S. cerevisiae deletion strains, locus YHR082C, strain KSP1, active compounds read low",0.53 (active)
same,normalized growth,"S. cerevisiae deletion strains, locus YHR205W, strain SCH9, active compounds read low",0.908
same,normalized growth,"S. cerevisiae deletion strains, locus YIL147C, strain SLN1, active compounds read low",0.967
same,normalized growth,"S. cerevisiae deletion strains, locus YJL095W, strain BCK1, active compounds read low",0.656
same,normalized growth,"S. cerevisiae deletion strains, locus YJL128C, strain PBS2, active compounds read low",0.955
same,normalized growth,"S. cerevisiae deletion strains, locus YJL157C, strain FAR1, active compounds read low",0.803
same,normalized growth,"S. cerevisiae deletion strains, locus YJR016C, strain ILV3, active compounds read low",0.986
same,normalized growth,"S. cerevisiae deletion strains, locus YJR066W, strain TOR1 (second series), active compounds read low",0.797
same,normalized growth,"S. cerevisiae deletion strains, locus YJR066W, strain TOR1, active compounds read low",0.73
same,normalized growth,"S. cerevisiae deletion strains, locus YKL048C, strain ELM1, active compounds read low",0.782 (active)
same,normalized growth,"S. cerevisiae deletion strains, locus YKL067W, strain YNK1, active compounds read low",0.838
same,normalized growth,"S. cerevisiae deletion strains, locus YKL101W, strain HSL1, active compounds read low",0.722 (active)
same,normalized growth,"S. cerevisiae deletion strains, locus YKL193C, strain SDS22, active compounds read low",0.988
same,normalized growth,"S. cerevisiae deletion strains, locus YKL203C, strain TOR2, active compounds read low",0.829
same,normalized growth,"S. cerevisiae deletion strains, locus YLR113W, strain HOG1, active compounds read low",0.698 (active)
same,normalized growth,"S. cerevisiae deletion strains, locus YLR133W, strain CKI1, active compounds read low",0.793
same,normalized growth,"S. cerevisiae deletion strains, locus YLR403W, strain SFP1, active compounds read low",0.84
same,normalized growth,"S. cerevisiae deletion strains, locus YML070W, strain DAK1, active compounds read low",0.752
same,normalized growth,"S. cerevisiae deletion strains, locus YMR001C, strain CDC5, active compounds read low",0.984
same,normalized growth,"S. cerevisiae deletion strains, locus YMR205C, strain PFK2 (second series), active compounds read low",0.847
same,normalized growth,"S. cerevisiae deletion strains, locus YMR277W, strain FCP1, active compounds read low",0.986
same,normalized growth,"S. cerevisiae deletion strains, locus YNL006W, strain LST8, active compounds read low",0.998
same,normalized growth,"S. cerevisiae deletion strains, locus YNL020C, strain ARK1, active compounds read low",0.713
same,normalized growth,"S. cerevisiae deletion strains, locus YNL161W, strain CBK1, active compounds read low",0.99
same,normalized growth,"S. cerevisiae deletion strains, locus YNL183C, strain NPR1, active compounds read low",0.628
same,normalized growth,"S. cerevisiae deletion strains, locus YNL207W, strain RIO2, active compounds read low",0.988
same,normalized growth,"S. cerevisiae deletion strains, locus YNL222W, strain SSU72, active compounds read low",0.986
same,normalized growth,"S. cerevisiae deletion strains, locus YNL307C, strain MCK1 (second series), active compounds read low",0.621 (active)
same,normalized growth,"S. cerevisiae deletion strains, locus YOL078W, strain AVO1, active compounds read low",0.985
same,normalized growth,"S. cerevisiae deletion strains, locus YOL136C, strain PFK27, active compounds read low",0.785
same,normalized growth,"S. cerevisiae deletion strains, locus YOR061W, strain CKA2, active compounds read low",0.751
same,normalized growth,"S. cerevisiae deletion strains, locus YOR119C, strain RIO1, active compounds read low",0.883
same,normalized growth,"S. cerevisiae deletion strains, locus YOR231W, strain MKK1, active compounds read low",0.677
same,normalized growth,"S. cerevisiae deletion strains, locus YOR329C, strain SCD5, active compounds read low",0.988
same,normalized growth,"S. cerevisiae deletion strains, locus YPL031C, strain PHO85, active compounds read low",0.746
same,normalized growth,"S. cerevisiae deletion strains, locus YPL153C, strain RAD53, active compounds read low",0.609 (active)
same,normalized growth,"S. cerevisiae deletion strains, locus YPL204W, strain HRR25, active compounds read low",0.723
same,normalized growth,"S. cerevisiae deletion strains, locus YPL209C, strain IPL1, active compounds read low",0.984
same,normalized growth,"S. cerevisiae deletion strains, locus YPL256C, strain CLN2, active compounds read low",0.655 (active)
same,normalized growth,"S. cerevisiae deletion strains, locus YPR025C, strain CCL1, active compounds read low",0.989
same,normalized growth,"S. cerevisiae deletion strains, locus YPR106W, strain ISR1, active compounds read low",0.992
same,normalized growth,"S. cerevisiae deletion strains, locus YPR111W, strain DBF20, active compounds read low",0.99
same,normalized growth,"S. cerevisiae deletion strains, strain NNK1, active compounds read low",1
same,normalized growth,"S. cerevisiae deletion strains, strain TSCII, active compounds read low",0.991
